From PubChem BioAssay (Tox21)
Unmarked numbers belong to inactive results. Records with an inconclusive call do not appear. Where a call stands in place of a potency, no number is given. Calls of active or inactive are those of the source. Unless noted, the call rests on the fitted dose curve.

What was measured:
[1] = Nuclear factor erythroid 2-related factor 2/antioxidant responsive element (Nrf2/ARE) small molecule agonists: qHTS cell viability counter screen in human keratinocytes (AID 1919968; active means well fitted curve in the direction sought with a large enough effect in the repeat runs; an effect the other way counts as inactive or inconclusive; further: nearly all actives have a fitted effect of over 55% in size; further: potency means the concentration at half of the fitted maximal effect)
How it was run: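 Cytotoxicity was multiplexed with the Nrf2/ARE luciferase assay in the same wells. Stably transfected HaCaT keratinocytes were treated with test compounds for 23 h at 37 C. Cell viability was then measured by CellTiter-Fluor fluorescence.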

[2] = Nuclear factor erythroid 2-related factor 2/antioxidant responsive element (Nrf2/ARE) small molecule agonists: luciferase reporter gene qHTS assay in human keratinocytes (AID 1919969); further: nearly all actives have a fitted effect of over 35% in size; further: potency means the concentration at half of the fitted maximal effect
[3] = target: Gonadotropin-releasing hormone receptor (Homo sapiens) (UniProt P30968); experiment: Human gonadotropin-releasing hormone receptor (GnRHR) small molecule agonists, calcium flux assay in GnRHR-HEK293 cells (AID 1920063); further: nearly all actives have a fitted effect of over 35% in size; further: potency means the concentration at half of the fitted maximal effect
How it was run: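 Agonist activity was measured as intracellular calcium flux in HEK293 cells engineered to stably express human GnRHR. After dye loading for 1 hour at 37 C, compounds in DMSO were added and fluorescence was followed for 3 minutes.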

[4] = target: KiSS-1 receptor (Homo sapiens) (UniProt Q969F8); experiment: Human kisspeptin (KISS1R) small molecule agonists, calcium flux assay in KISS1R-HEK293 cells (AID 1920064; active means well fitted curve in the direction sought with a large enough effect in the repeat runs; an effect the other way counts as inactive or inconclusive)
How it was run: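 Agonist activity is monitored as intracellular calcium rise in engineered HEK293 cells carrying human KISS1R. Cells are dye-loaded for 1 h at 37 C before compound addition, and fluorescence is recorded for 3 min.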

[5] = G protein-coupled receptor (GPCR) small molecule agonists, calcium flux assay: HEK293 wild type cell line counter screen (AID 1920065)
How it was run: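 Seed cells, incubate 18 h (37 C, 5% CO2); add calcium dye, 1 h at 37 C; pin-transfer compounds, ATP control or DMSO; read fluorescence 480/540 nm each second for 3 min.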

[6] = p53 small molecule agonists, cell-based qHTS assay with human liver microsomes: qHTS cell viability counter screen (AID 1963579); further: nearly all actives have a fitted effect of over 45% in size
How it was run: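 Metabolically activated exposure: compounds, human liver microsomes and NADPH (0.5 mg/mL final apiece) were added to p53RE-bla cells seeded 5 h earlier, left 16 h at 37 C, and then assessed for viability by CellTiter-Glo luminescence.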

[7] = p53 small molecule agonists, cell-based qHTS assay with rat liver microsomes: qHTS cell viability counter screen (AID 1963580); further: nearly all actives have a fitted effect of over 45% in size
How it was run: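 Counter screen for cytotoxicity under metabolic activation: rat liver microsomes and NADPH, 0.5 mg/mL final each, added with compounds to p53RE-bla HCT-116 cells; 16 h at 37 C, then ATP luminescence read.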

[8] = p53 small molecule agonists, cell-based qHTS assay: qHTS cell viability counter screen (AID 1963581); further: nearly all actives have a fitted effect of over 45% in size
How it was run: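 Viability was counter-screened in parallel with the p53 agonist reporter by measuring intracellular ATP luminescence in the same HCT-116 p53RE-bla wells after 16 h compound treatment at 37 C.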

[9] = target: 5-hydroxytryptamine receptor 2A (Homo sapiens) (UniProt P28223); experiment: 5-hydroxytryptamine receptor 2A (HTR2A) small molecule agonists, cell-based qHTS assay (AID 1963587); further: nearly all actives have a fitted effect of over 30% in size
How it was run: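 HTR2A-CHO cells, plated 18 h at 37 C/5% CO2, dye-loaded 1 h at 37 C; compounds in DMSO added by pin tool (agonist mode). Intracellular calcium flux read as kinetic fluorescence on FDSS over 2 min at 1 s intervals.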

[10] = target: Muscarinic acetylcholine receptor M1 (Homo sapiens) (UniProt P11229); experiment: Cholinergic receptor muscarinic 1 (CHRM1) small molecule antagonists, cell-based qHTS assay (AID 1963588); further: nearly all actives have a fitted effect of over 40% in size
How it was run: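 Compounds were tested at 15 concentrations in three independent runs. Dye-loaded CHRM1-CHO cells were exposed 5 min at room temperature before stimulation by acetylcholine added at 50nM. Intracellular calcium was read kinetically on FDSS for 3 min.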

[11] = target: Muscarinic acetylcholine receptor M1 (Homo sapiens) (UniProt P11229); experiment: Cholinergic receptor muscarinic 1 (CHRM1) small molecule agonists, cell-based qHTS assay (AID 1963589); further: nearly all actives have a fitted effect of over 35% in size
How it was run: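 Cells were plated and incubated 18 h at 37 C/5% CO2, loaded with calcium dye for 1 h at 37 C, then treated with compounds in DMSO. Fluorescence was recorded kinetically at 1 sec intervals.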

[12] = cAMP Responsive Elements (CRE) small molecule agonists, cell-based qHTS assay (AID 1963590)
How it was run: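 Cells carrying a CRE-driven beta-lactamase reporter (HEK 293T) are seeded, incubated overnight (18 h), and treated with test compounds for 3 h at 37 C; reporter activity is then detected with a FRET substrate after 2 h at room temperature.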

[13] = target: Beta-2 adrenergic receptor (Homo sapiens) (UniProt P07550); experiment: Adrenergic beta2 receptor (ADRB2) small molecule antagonists, cell-based qHTS assay (AID 1963592); further: series mostly up to about 92 µM; nearly all actives have a fitted effect of over 50% in size
How it was run: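 Assay format: CHO-ADRB2 cells, 18-20hr seeding at 37C/5% CO2, then compound plus 1nM isoproterenol agonist mix for 0.5hr RT. Homogeneous time-resolved fluorescence cAMP detection after 1hr, expressed as 665/615 nm ratio.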

[14] = target: D(2) dopamine receptor (Homo sapiens) (UniProt P14416); experiment: Dopamine D2 receptor (DRD2) small molecule agonists, cell-based qHTS assay (AID 1963594); further: nearly all actives have a fitted effect of over 35% in size
How it was run: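 HEK293 cells stably expressing DRD2 were cultured 24 h at 37 C, then given Ro20-1724 (0.1 mM final) and compounds for 10 min at room temperature. NKH477 (200nM) was then added for 30 min. cAMP was read by HTRF.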

[15] = target: D(2) dopamine receptor (Homo sapiens) (UniProt P14416); experiment: Dopamine D2 receptor (DRD2) small molecule antagonists, cell-based qHTS assay (AID 1963595; active means well fitted inhibition curve with a large enough effect in the signal ratio in the repeat runs, with a control signal flat; the % refers to the signal ratio; further: potency means the concentration at half of the fitted maximal effect)
How it was run: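 Cells were plated and grown for 24 h at 37 °C. Ro20-1724 (0.1 mM final) went in first, then compound for 10 min. NKH477 (200 nM) with quinpirole (12 nM) followed for 30 min at RT, then HTRF detection reagents for 1 h.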

[16] = cAMP Responsive Elements (CRE) small molecule antagonists, cell-based qHTS assay (AID 1963591; active means well fitted inhibition curve with a large enough effect in the signal ratio in the repeat runs, not every such curve was filed as active; the % refers to the signal ratio)
How it was run: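 Cells (CRE-bla HEK 293T, DMEM with 10% dialyzed FBS and 25 mM HEPES) are seeded and incubated 18 h. Compounds are added with NKH477 agonist at 0.25 uM final for 3 h, then FRET substrate for 2 h.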

[17] = target: Beta-2 adrenergic receptor (Homo sapiens) (UniProt P07550); experiment: Adrenergic beta2 receptor (ADRB2) small molecule agonists, cell-based qHTS assay (AID 1963593);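 further: CHO cells stably overexpressing human ADRB2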
How it was run: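 CHO cells stably over-expressing ADRB2 were plated overnight at 37C, then dosed with compounds plus a stimulation mix containing 100uM IBMX and 25uM Ro-20-1724 for 0.5hr at room temperature. cAMP was measured by HTRF competition, 1hr.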

[18] = target: 5-hydroxytryptamine receptor 2A (Homo sapiens) (UniProt P28223); experiment: 5-hydroxytryptamine receptor 2A (HTR2A) small molecule antagonists, cell-based qHTS assay (AID 1963586); further: nearly all actives have a fitted effect of over 45% in size; further: potency means the concentration at half of the fitted maximal effect
How it was run: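 CHO cells stably expressing human HTR2A were plated for 18 h at 37 C, then loaded with calcium dye for 1 h. Compounds were preincubated 5 min at room temperature before DOI (4 nM solution) was added. Kinetic fluorescence was read for 3 min.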

D(2) dopamine receptor (Homo sapiens), sequence (P14416 whole entry, looked up): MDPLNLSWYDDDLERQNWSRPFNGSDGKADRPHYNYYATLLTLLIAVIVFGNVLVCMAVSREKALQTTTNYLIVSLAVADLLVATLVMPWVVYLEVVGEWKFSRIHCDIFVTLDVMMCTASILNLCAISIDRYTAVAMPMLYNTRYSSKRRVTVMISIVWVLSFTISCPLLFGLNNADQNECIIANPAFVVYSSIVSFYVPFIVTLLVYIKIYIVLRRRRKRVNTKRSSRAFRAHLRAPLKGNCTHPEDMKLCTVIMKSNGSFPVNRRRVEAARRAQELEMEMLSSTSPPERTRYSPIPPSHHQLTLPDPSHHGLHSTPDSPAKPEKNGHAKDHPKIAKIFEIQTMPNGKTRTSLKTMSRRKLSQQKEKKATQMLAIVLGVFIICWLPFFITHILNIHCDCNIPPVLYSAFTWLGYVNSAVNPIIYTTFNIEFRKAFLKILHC
KiSS-1 receptor (Homo sapiens), sequence (Q969F8 whole entry, looked up): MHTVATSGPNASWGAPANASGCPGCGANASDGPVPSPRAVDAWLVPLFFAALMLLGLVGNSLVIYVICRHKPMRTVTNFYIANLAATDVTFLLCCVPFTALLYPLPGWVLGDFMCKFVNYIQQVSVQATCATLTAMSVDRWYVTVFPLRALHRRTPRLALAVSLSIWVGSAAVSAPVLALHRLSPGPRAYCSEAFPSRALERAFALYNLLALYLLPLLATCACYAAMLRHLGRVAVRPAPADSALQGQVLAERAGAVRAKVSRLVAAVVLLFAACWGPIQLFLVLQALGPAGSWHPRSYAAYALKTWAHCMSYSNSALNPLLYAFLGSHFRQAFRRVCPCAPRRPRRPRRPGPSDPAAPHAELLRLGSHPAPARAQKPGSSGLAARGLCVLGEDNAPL
Muscarinic acetylcholine receptor M1 (Homo sapiens), sequence (P11229 whole entry, looked up): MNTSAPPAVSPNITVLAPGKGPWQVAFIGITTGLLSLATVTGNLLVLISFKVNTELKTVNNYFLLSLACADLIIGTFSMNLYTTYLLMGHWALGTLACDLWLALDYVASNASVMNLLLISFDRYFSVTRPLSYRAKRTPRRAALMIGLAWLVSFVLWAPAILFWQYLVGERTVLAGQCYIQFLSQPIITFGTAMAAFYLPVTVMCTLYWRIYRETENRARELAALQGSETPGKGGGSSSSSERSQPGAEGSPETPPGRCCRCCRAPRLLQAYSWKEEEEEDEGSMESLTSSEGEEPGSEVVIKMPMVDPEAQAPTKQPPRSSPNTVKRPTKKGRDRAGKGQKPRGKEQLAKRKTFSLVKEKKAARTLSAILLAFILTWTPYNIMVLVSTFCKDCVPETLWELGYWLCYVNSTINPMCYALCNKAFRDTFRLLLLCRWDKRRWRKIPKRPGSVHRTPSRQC
5-hydroxytryptamine receptor 2A (Homo sapiens), sequence (P28223 whole entry, looked up): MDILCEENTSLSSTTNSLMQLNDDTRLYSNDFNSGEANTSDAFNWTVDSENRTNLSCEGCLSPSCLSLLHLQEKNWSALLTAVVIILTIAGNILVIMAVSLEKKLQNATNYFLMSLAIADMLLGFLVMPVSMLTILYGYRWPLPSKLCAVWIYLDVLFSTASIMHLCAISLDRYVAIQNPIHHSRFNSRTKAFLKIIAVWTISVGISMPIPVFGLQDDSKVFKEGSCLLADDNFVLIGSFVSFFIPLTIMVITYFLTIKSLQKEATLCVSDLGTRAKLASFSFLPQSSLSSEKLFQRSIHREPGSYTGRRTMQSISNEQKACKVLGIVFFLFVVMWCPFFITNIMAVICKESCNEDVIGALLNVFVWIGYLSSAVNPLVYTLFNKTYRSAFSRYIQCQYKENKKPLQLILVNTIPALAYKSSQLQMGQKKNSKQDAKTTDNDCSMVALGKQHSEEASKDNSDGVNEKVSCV
Gonadotropin-releasing hormone receptor (Homo sapiens), sequence (P30968 whole entry, looked up): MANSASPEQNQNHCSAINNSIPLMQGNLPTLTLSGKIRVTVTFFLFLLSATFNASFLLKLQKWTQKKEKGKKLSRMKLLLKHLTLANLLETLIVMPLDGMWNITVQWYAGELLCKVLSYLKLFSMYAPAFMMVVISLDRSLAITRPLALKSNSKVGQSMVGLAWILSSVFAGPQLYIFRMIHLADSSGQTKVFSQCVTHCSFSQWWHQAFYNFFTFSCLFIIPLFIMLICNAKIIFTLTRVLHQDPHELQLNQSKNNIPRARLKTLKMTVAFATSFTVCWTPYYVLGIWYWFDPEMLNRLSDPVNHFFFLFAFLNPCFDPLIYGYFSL
Beta-2 adrenergic receptor (Homo sapiens), sequence (P07550 whole entry, looked up): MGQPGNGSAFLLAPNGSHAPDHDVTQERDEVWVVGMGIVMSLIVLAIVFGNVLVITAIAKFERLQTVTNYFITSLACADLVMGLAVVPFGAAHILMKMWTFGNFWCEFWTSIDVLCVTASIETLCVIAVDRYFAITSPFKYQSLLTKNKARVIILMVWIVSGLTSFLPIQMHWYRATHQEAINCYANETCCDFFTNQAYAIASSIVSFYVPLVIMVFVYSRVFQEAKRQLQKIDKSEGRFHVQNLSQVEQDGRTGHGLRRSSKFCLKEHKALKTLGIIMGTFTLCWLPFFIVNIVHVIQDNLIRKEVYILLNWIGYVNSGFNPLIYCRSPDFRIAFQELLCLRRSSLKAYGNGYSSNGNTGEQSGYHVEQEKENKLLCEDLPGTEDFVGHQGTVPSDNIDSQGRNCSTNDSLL

## Cc1ccc(S(=O)(=O)NC(=O)NC2CCCCC2)cc1
[1]
  Potency: inactive
[2]
  Potency: inactive
[3]
  Potency: inactive
[4]
  Potency: inactive
[5]
  Potency: inactive
[6]
  Potency: inactive
[7]
  Potency: inactive
[8]
  Potency: inactive
[9]
  Potency: inactive
[10]
  Potency: inactive
[11]
  Potency: inactive
[12]
  Potency: inactive
[13]
  Potency: inactive
[14]
  Potency: inactive
[15]
  Potency: inactive

## COc1cc2nc(N(C)CCCNC(=O)C3CCCO3)nc(N)c2cc1OC (centres undefined)
[1]
  Potency: inactive
[2]
  Potency: inactive
[3]
  Potency: inactive
[4]
  Potency: inactive
[5]
  Potency: inactive
[6]
  Potency: inactive
[7]
  Potency: inactive
[8]
  Potency: inactive
[9]
  Potency: inactive
[10]
  Potency: inactive
[11]
  Potency: inactive
[12]
  Potency: inactive
[16]
  Potency: inactive
[17]
  Potency: inactive
[14]
  Potency: inactive

## CCN1CCN(C(=O)N[C@@H](C(=O)N[C@@H]2C(=O)N3[C@@H]2SC(C)(C)[C@H]3C(=O)O)c2ccccc2)C(=O)C1=O
[1]
  Potency: inactive
[2]
  Potency: inactive
[3]
  Potency: inactive
[4]
  Potency: inactive
[5]
  Potency: inactive
[6]
  Potency: inactive
[7]
  Potency: inactive
[8]
  Potency: inactive
[12]
  Potency: inactive
[16]
  Potency: inactive
[13]
  Potency: inactive
[14]
  Potency: inactive
[15]
  Potency: inactive

## CN1CCC[C@@H]1c1cccnc1
[1]
  Potency: inactive
[2]
  Potency: inactive
[3]
  Potency: inactive
[4]
  Potency: inactive
[5]
  Potency: inactive
[6]
  Potency: inactive
[7]
  Potency: inactive
[8]
  Potency: inactive
[12]
  Potency: inactive
[16]
  Potency: inactive
[13]
  Potency: inactive
[17]
  Potency: inactive
[14]
  Potency: inactive
[15]
  Potency: inactive

## CC1(C)C(=O)N(Cl)C(=O)N1Br
[1]
  Potency: inactive
[2]
  Potency: inactive
[3]
  Potency: inactive
[4]
  Potency: inactive
[5]
  Potency: inactive
[6]
  Potency: inactive
[7]
  Potency: inactive
[8]
  Potency: inactive
[9]
  Potency: inactive
[11]
  Potency: inactive
[12]
  Potency: inactive
[16]
  Potency: inactive
[13]
  Potency: inactive
[17]
  Potency: inactive
[14]
  Potency: inactive
[15]
  Potency: inactive

## O=C(N[C@@H](c1ccccc1)[C@@H]1CCCCN1)c1cccc(C(F)(F)F)c1Cl
[1]
  Potency: 43.3 µM (active)
[2]
  Potency: inactive
[3]
  Potency: 38.9 µM (active)
[4]
  Potency: inactive
[5]
  Potency: inactive
[6]
  Potency: inactive
[7]
  Potency: inactive
[8]
  Potency: inactive
[10]
  Potency: inactive
[11]
  Potency: inactive
[13]
  Potency: inactive
[14]
  Potency: inactive
[15]
  Potency: inactive

## O=C(O)c1nc(Cl)c(Cl)c(Cl)c1Cl
[1]
  Potency: inactive
[2]
  Potency: 30.6 µM (active)
[3]
  Potency: inactive
[4]
  Potency: inactive
[5]
  Potency: inactive
[6]
  Potency: inactive
[7]
  Potency: inactive
[8]
  Potency: inactive
[10]
  Potency: inactive
[11]
  Potency: inactive
[13]
  Potency: inactive
[14]
  Potency: inactive

## CCC(=O)c1ccc2c(c1)N(CCCN(C)C)c1ccccc1S2
[1]
  Potency: inactive
[2]
  Potency: inactive
[3]
  Potency: inactive
[4]
  Potency: inactive
[5]
  Potency: inactive
[6]
  Potency: inactive
[7]
  Potency: inactive
[18]
  Potency: 0.13 µM (active)
[11]
  Potency: inactive
[12]
  Potency: inactive
[16]
  Potency: inactive
[15]
  Potency: 0.531 µM (active)

## O=C1Cc2ccccc2N1c1c(Cl)cccc1Cl
[1]
  Potency: inactive
[2]
  Potency: inactive
[3]
  Potency: inactive
[4]
  Potency: inactive
[5]
  Potency: inactive
[6]
  Potency: inactive
[7]
  Potency: inactive
[18]
  Potency: inactive
[10]
  Potency: inactive
[11]
  Potency: inactive
[13]
  Potency: inactive
[17]
  Potency: inactive
[14]
  Potency: inactive
[15]
  Potency: inactive
